The campaign covered roughly 1,400 compounds. About 560 (40%) were called active. The set was probably picked from earlier hits. The list shows a part of the results. Values without a mark were called inactive.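 The calls were made as follows: active = mean inhibition over duplicate tests at 10 µM above 50%; inactive = the rest.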
Assay: ASC/caspase-1 reporter retest in S. cerevisiae at one dose, specificity check for NALP1 project (AID 488857)
Details: S. cerevisiae ASC/Caspase-1, beta-galactosidase luminescence, 24 h; at 10 µM; active compounds read high

Compound | inhibition
Brc1cccc(OCCCCN2CCCCC2)c1 | 53.8% (active)
Cc1cc(=O)oc2cc(OCC(=O)N3CCN(C(=O)c4ccco4)CC3)ccc12 | 30.7%
O=S(=O)(N1CCCCC1)N1CCN(c2ccc(F)cc2)CC1 | 45.9%
O=S(=O)(Nc1ccc(-n2cccc2)cc1)c1ccc(Cl)cc1Cl | 37.6%
Cc1ccc(NC(=S)Nc2ccc(Cl)c(Cl)c2)c(OC(F)F)c1 | 45.8%
CCOC(=O)c1cc(-c2ccccc2)n(CCC(=O)N2CCN(c3ccccn3)CC2)c1C | 32.7%
Cc1c([N+](=O)[O-])c(C(=O)Nc2ccc3c(c2)OCCO3)nn1C | 24.6%
Cc1nc2nc3c(cn2n1)C(=O)CCC3 | 23.6%
CC1CCCN(CCC(=O)c2ccc(Br)cc2)C1 (stereo not drawn) | 45.8%
CCCc1cc(C(=O)Nc2c(C)n(C)n(-c3ccccc3)c2=O)no1 | 16.9%
CCOC(=O)c1ccc(NC(=O)CSc2nnc(CNc3ccc(C)cc3)n2C)cc1 | 31.4%
Cc1nc(-c2ccccc2)sc1C(=O)CSc1ccccc1 | 46.5%
Cc1occc1C(=O)Nc1c(F)c(F)c(F)c(F)c1F | 38.6%
Cc1cc(C(=O)COC(=O)c2ccc[nH]c2=O)c(C)n1-c1ccccc1 | 57.5% (active)
COc1ccc(/C=C/C(=O)Nc2ccc3c(c2)CCC3)cc1OC | 86.2% (active)
Clc1ccc2oc3c(Cl)ncnc3c2c1 | 29.9%
COc1ccc(C(=O)NCc2ccccc2)cc1S(=O)(=O)N1CCCc2ccccc21 | 39%
CCOC(=O)C1CCCCN1Cc1cccc(F)c1 (stereo not drawn) | 27.4%
CCCc1cc(C(=O)O)c2ccccc2n1 | 39.6%
CSc1ccc(/C=C/C(=O)c2ccc(O)cc2)cc1 | 81.2% (active)
COCCCN(CCCN)Cc1ccco1 | 74.1% (active)
COc1ccc(C(=O)NC(=S)Nc2ccccc2N2CCCCC2)cc1[N+](=O)[O-] | 68% (active)
COc1ccc(Cc2ccc(OC)c(N)c2)cc1N | 53.1% (active)
Nc1nc(NCc2ccco2)nc(N2CCCCCC2)c1[N+](=O)[O-] | 62.4% (active)
Cc1ccc(N2C(=O)CC(Sc3ccccc3C(=O)O)C2=O)cc1 (stereo not drawn) | 26.1%
NS(=O)(=O)c1ccc(NC(=O)COC(=O)c2cn(-c3ccccc3)nc2-c2ccc(F)cc2)cc1 | 33.1%

Compound | inhibition
Cc1nc(N)sc1N=Nc1ccc(Br)cc1 | 68.5% (active)
C=CCNCCOc1ccc(C(C)(C)c2ccccc2)cc1 | 56.8% (active)
CCOc1ccc(C(=O)Nc2ccc(-c3nc4ccccc4[nH]3)cc2)cc1[N+](=O)[O-] | 39.4%
O=C(NCCc1csc(-c2ccccc2)n1)c1ccc(Br)o1 | 62.4% (active)
Cc1cc(C)c(S(=O)(=O)Nc2cc(SCC(=O)O)c(O)c3ccccc23)cc1C | 17.9%
O=[N+]([O-])c1ccc(N2CCN(C(=S)Nc3ccccc3)CC2)cc1 | 35.5%
COc1ccc(/C=C2\SC(N3CCc4ccccc4C3)=NC2=O)cc1 | 76.5% (active)
CCOc1ccc(C(=O)C(CN2CCOCC2)c2ccccc2)cc1 (stereo not drawn) | 52.9% (active)
Cc1cc(C)cc(C(=O)OCC(=O)NCCNC(=O)COC(=O)c2cc(C)cc(C)c2)c1 | 23.8%
CN1/C(=C\C(=O)Nc2ccc(Cl)cc2)C(C)(C)c2ccccc21 | 41.8%
CCOc1ccc(NC(=O)/C=C/c2ccccc2)c([N+](=O)[O-])c1 | 29.2%
CCOC(=O)C1=NN(C(=O)c2ccc(C)cc2)C(O)(c2ccc(Cl)cc2)C1 (stereo not drawn) | 50.6% (active)
O=C(Cn1nnc2ccccc21)OCC(=O)c1ccc(Cl)cc1 | 39.8%
Cn1cc(CC(=O)Nc2cccc(C#N)c2)c2ccccc21 | 34.1%
O=C(NCCCn1ccnc1)c1ccc(Br)o1 | 24.1%
c1ccc(-c2noc(-c3ccccc3-c3ccccc3)n2)cc1 | 23.6%
O=[N+]([O-])c1ccc(-c2ccn[nH]2)o1 | 36%
CC1CCCN(CCOCCSc2ccccc2)C1 (stereo not drawn) | 53% (active)
CC(=O)N1CCCc2cc(S(=O)(=O)N3CCc4ccccc4C3)ccc21 | 45.2%
Cc1ccc(NC(=O)N2CCc3ccccc3C2)cc1 | 69.2% (active)
Cc1ccc(C(=O)NCCc2cccc(Cl)c2)cc1[N+](=O)[O-] | 73.5% (active)
COc1ccc(N(C)C2=NS(=O)(=O)c3ccccc32)cc1 | 29.7%
OC(CN1CCN(Cc2ccccc2)CC1)Cn1c2ccccc2c2ccccc21 (stereo not drawn) | 56.6% (active)
COc1ccc(OC)c(NC(=O)c2sc3nc(Cc4ccccc4)cc(C(F)(F)F)c3c2N)c1 | 40.6%
O=C(/C=C\Nc1cccc(F)c1)c1cccs1 | 47.2%
COc1cccc(N2CCN(C3CCCC(C)C3)CC2)c1 (stereo not drawn) | 38%

Compound | inhibition
Brc1ccc2c(c1)OCCOCCOc1cc(Br)ccc1OCCOCCOCCO2 | 64.6% (active)
N/C(Cc1cccs1)=N\OC(=O)COc1ccccc1Cl | 59.1% (active)
CCCNC(=O)c1nnsc1S(=O)(=O)c1ccc(Cl)cc1 | 91% (active)
CCCn1c(-c2cccnc2Cl)nc2cc(Cl)c(Cl)cc21 | 47.9%
COc1cccc(CN2CCC(C(=O)N3CCN(c4ccccc4F)CC3)CC2)c1OC | 32.3%
O=S(=O)(Nc1cccnc1)c1cccs1 | 25.8%
O=C(NC(=S)NCCCN1CCOCC1)c1ccc([N+](=O)[O-])cc1 | 37%
CC(C)(C)n1nc(-c2ccc(F)cc2)c2c(N)ncnc21 | 97.5% (active)
COc1cccc(N2C(=O)C(O)=C(C(C)=O)C2c2ccc(OC)c(OC)c2)c1 (stereo not drawn) | 31%
NCCS | 58.8% (active)
COc1cc(OC)c(-c2nnc(-c3ccc(OC)c(OC)c3OC)o2)cc1OC | 31%
CC(C)(C)C1=CC(=O)C(=O)C(C(C)(C)C)=C1 | 12.5%
c1ccc(-c2ccc(-c3cn4c(n3)CCC4)cc2)cc1 | 93.3% (active)
O=C1Cc2ccccc2C(=O)N1OCc1ccc(Cl)cc1Cl | 29.5%
C/C(=N\N1CCN(c2ccc(Cl)cc2)CC1)c1ccco1 | 36.9%
Cc1ccccc1Cn1c(=N)n(CC(=O)c2ccc([N+](=O)[O-])cc2)c2ccccc21 | 53.6% (active)
CC1=CC(=O)C=C(C)C1=NOS(=O)(=O)c1ccccc1 | 69.7% (active)
O=[N+]([O-])c1cc(S(=O)(=O)N2CCCCCC2)ccc1F | 86.2% (active)
O=S(=O)(Nc1ccncc1Cl)c1ccccc1 | 25.1%
Nc1ccc2c(c1)C/C(=C/c1ccco1)C2=O | 21.8%
CC1=C/C(=N\OS(=O)(=O)c2ccccc2)C(C(C)C)=CC1=O | 91.2% (active)
Cc1[nH][nH]c(=O)c1C(c1c(C)[nH][nH]c1=O)c1cn(Cc2ccc(Cl)c(Cl)c2)c2ccccc12 | 61.2% (active)
O=C(Nc1ccc2c(c1)CCC2)c1ccccc1 | 71.7% (active)
CCOc1cc(-c2c(C)c(C)nc(N)c2C#N)ccc1O | 49.5%
O=C(CN1CCCCC1)Nc1nc(-c2ccc(F)c(F)c2)cs1 | 55.9% (active)
COc1cccc(/C=N/NC(=O)CCc2c(C)n[nH]c2C)c1 | 30.6%

Compound | inhibition
Cc1ccn2cc(-c3ccc(NC(=O)c4ccco4)cc3)nc2c1 | 86.5% (active)
COc1ccc(OCCCC(=O)Oc2ccc(OC)cc2)cc1 | 50.5% (active)
O=C(CSCc1cnn(-c2ccccc2)c1-n1cccc1)NCc1ccc2c(c1)OCO2 | 57.3% (active)
CC(/C=N/NC(=O)CSc1ccccn1)=C\c1ccc(C(C)C)cc1 | 39%
CCOc1ccccc1C1CC(=O)NC(SCC(=O)Nc2nccs2)=C1C#N (stereo not drawn) | 10.7%
O=C(NC(=O)N1CCN(c2ccc(F)cc2)CC1)c1ccccc1 | 53% (active)
O=C(c1ccccc1-c1ccccc1)N1CCN(c2ccccn2)CC1 | 35.6%
O=c1cc(CSc2ccc(Cl)cc2)[nH]c2[nH]n(-c3ccccc3)c(=O)c12 | 42.8%
Cc1cc(C)cc(N2C(=O)CC(Sc3ncn[nH]3)C2=O)c1 (stereo not drawn) | 63.5% (active)
CC1CCCC(NC(=O)C2CCN(S(=O)(=O)N3CCCCC3)CC2)C1C (stereo not drawn) | 36.5%
CCc1ccc(OCC(=O)Nc2ccc(CN3CCCCC3)cc2)cc1 | 55.1% (active)
CCOc1ccccc1C(=O)Nc1cnn(Cc2ccc(F)cc2)c1 | 61.2% (active)
CC(C)(C)c1ccc(COn2c(=O)c(-c3ccco3)[n+]([O-])c3ccccc32)cc1 | 39.7%
Cc1ccc(C(=O)/C=C\C(=O)c2ccc(C)cc2)cc1 | 44.1%
Oc1c(Br)cc(Br)cc1C=Nc1cccnc1 | 54.1% (active)
O=C(CC(O)(C(F)(F)F)C(F)(F)F)Nc1ccc(Cl)c(Cl)c1 | 97% (active)
CCOc1ccc(OCCCCn2ccnc2)cc1 | 54.8% (active)
CCOC(=O)c1c(O)c2cc(Cl)ccc2n(CC)c1=O | 40.3%
COc1ccc(-c2csc(N3C(=O)C4C5c6ccccc6C(c6ccccc65)[C@@H]4C3=O)n2)cc1 (stereo partly drawn) | 34.7%
CC(C)C(=O)c1cc2c(cc1NC(=O)Nc1cccc3ccccc13)OCCO2 | 49.3%
O=c1c(F)cn(C2CCCO2)c(=O)n1Cc1c(F)cccc1Cl (stereo not drawn) | 33.2%
CCCCCCCCCCCCCCCC[n+]1cccc2ccccc21 | 93.7% (active)
Clc1ccc(C2=NNC(=NCc3ccc4c(c3)OCO4)SC2)cc1 | 33.4%
CCc1ccc(C(=O)NC(CC(C)C)C(=O)O)cc1 (stereo not drawn) | 46.8%
CCOC(=O)C1(Cc2ccc(OC)cc2)CCN(C(=O)CCc2cnccn2)CC1 | 20.9%

— PubChem BioAssay AID488857 (Sanford-Burnham Center for Chemical Genomics, 2010)
